RE007 growth inh = less growth of the S. pombe RE007 Vpr strain; S. pombe RE007 Vpr strain, BacTiter-Glo ATP luminescence, 24 h; Potency, µM (highest dose often 92.2 µM), actives largely listed as inhibitors; actives 0.21% (n = 360,000); AID 651644; active = well fitted falling curve with a large enough effect; inconclusive = small, poorly fitted or top-dose-only effect; inactive = no such curve, though single readings can be large or run the other way; note: nearly all actives have a fitted effect of over 50% in size
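Fission yeast strain RE007, carrying one chromosomally integrated HIV-1 vpr copy, was seeded at OD 0.01 in PMG+AL medium with 23 nL pinned compound. After 24 h at 30 °C and 99% humidity, viability was read by BacTiter-Glo luminescence.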
Pf growth 96h = P. falciparum growth inhibition at 96 hours | AID 504834 | actives 6.9% (n = 320,000) | P. falciparum luciferase reporter growth, 96 h | Potency, µM (titrated, usually from 28.7 µM), hits mostly inhibitors; active = well fitted inhibition curve with a large enough effect; inconclusive = small, poorly fitted or top-dose-only effect, or another doubt; inactive = no such curve, though single readings can be large or run the other way
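Parasite growth measured via integrated firefly luciferase reporter in P. falciparum. Infected erythrocytes at 2% hematocrit, 0.05% parasitemia final were treated 96 hours at 37 C under 5% CO2, and luminescence was read.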
NS1 function inh = blocks influenza NS1 protein function; Potency, µM (series often up to 46.1 µM); actives 0.4% (n = 270,000); note: actives are rising curves; nearly all actives have a fitted effect of over 50% in size
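S. cerevisiae expressing influenza A NS1, grown in glucose, washed, then diluted 1:100 into pH 6.0 -URA galactose medium with 23 nl compound. Growth recovery read as OD600; NS1-free strain serves as control.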
SARS PLpro yeast = inhibitors of SARS-CoV papain-like protease in yeast. S. cerevisiae expressing SARS-CoV PLpro, growth rescue. Potency, µM (titrated, usually from 32.9 µM), most hits filed as activators. actives 0.19% (n = 330,000). AID 485353; note: nearly all actives have a fitted effect of over 55% in size
Pf growth 48h = inhibits P. falciparum growth in the first generation, 48 h; AID 504832; actives 5.9% (n = 310,000); P. falciparum luciferase growth in erythrocytes, 48 h; Potency, µM (top dose mostly 28.7 µM), usual class: inhibitors; active = well fitted inhibition curve with a large enough effect; inconclusive = small, poorly fitted or top-dose-only effect, or another doubt; inactive = no such curve, though single readings can be large or run the other way
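Luciferase-expressing parasites in RBCs, 2% Hct / 0.1% parasitemia final; RPMI 1640 + 0.5% Albumax; 37 C, 5% CO2, one generation; luminescence read-out, lower signal = inhibition.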
A number is an active result. Compounds with a hit are over-represented: about 9.5% of the library has one in this group of screens. Unless noted, calls come from the whole dose curve.

What do the screens show for `Cn1c2ccccc2c2nnc(SCC(=O)NC3CCCC3)nc21`?
RE007 growth inh: inactive; Pf growth 96h: inconclusive; NS1 function inh: inactive; SARS PLpro yeast: inactive; Pf growth 48h: inactive

How did O=C(CSc1nnnn1-c1ccc(F)cc1)Nc1ccccc1F do in these assays?
RE007 growth inh: inactive; Pf growth 96h: 8.3µM; NS1 function inh: inactive; SARS PLpro yeast: inactive; Pf growth 48h: inactive

Results for COC(=O)Cc1cc(=O)n2c(nc3ccccc32)[nH]1 ?
RE007 growth inh: inactive

What do the screens show for `c1ccc2c(c1)CCN(c1ncnc3c1[nH]c1ccccc13)C2`?
RE007 growth inh: inactive; Pf growth 96h: 7.38µM; NS1 function inh: inactive; SARS PLpro yeast: inactive; Pf growth 48h: 5.22µM

How did O=C(NC1CC1)C1=NOC(CNc2ncc(C(F)(F)F)cc2Cl)C1 (stereo not given) do in these assays?
RE007 growth inh: inactive; Pf growth 96h: 11.7µM; NS1 function inh: inactive; SARS PLpro yeast: inactive

How did COc1ccc(/C=C/CN2CCCC(CO)(Cc3cccc(Cl)c3)C2)cc1 (stereo not given) do in these assays?
RE007 growth inh: inactive; Pf growth 96h: inactive; NS1 function inh: inactive; SARS PLpro yeast: inactive; Pf growth 48h: 13.1µM

Results for CC(C(=O)c1ccc(-c2ccccc2)cc1)[n+]1cccc(C(N)=O)c1 (stereo not given) ?
RE007 growth inh: inactive; Pf growth 96h: 9.3µM; NS1 function inh: inactive; SARS PLpro yeast: inactive; Pf growth 48h: inactive

Results for CC(=O)c1cc(CN2CCN(C(C)C)C(CCO)C2)cs1 (stereo not given) ?
RE007 growth inh: inactive; Pf growth 96h: inconclusive; NS1 function inh: inactive; SARS PLpro yeast: inactive; Pf growth 48h: inactive

Results for O=C(N/N=C/c1ccc([N+](=O)[O-])cc1)c1[nH]ncc1Br ?
RE007 growth inh: inactive; Pf growth 96h: inactive; SARS PLpro yeast: inactive; Pf growth 48h: inactive

What do the screens show for `C[n+]1ccccc1/C=C/c1ccc2ncccc2c1`?
RE007 growth inh: inactive; Pf growth 96h: inconclusive; NS1 function inh: inactive; SARS PLpro yeast: inactive; Pf growth 48h: 1.2µM

How did CCOc1ccc(CCNC(=O)CSc2cc(=O)n(CC)c3ccccc23)cc1OCC do in these assays?
RE007 growth inh: inactive; Pf growth 96h: inactive; NS1 function inh: inactive; SARS PLpro yeast: inactive; Pf growth 48h: inconclusive

What do the screens show for `CCOC(=O)C1CCCN(C2=C(NS(=O)(=O)c3ccc(Br)cc3)C(=O)c3ccccc3C2=O)C1` (stereo not given)?
RE007 growth inh: inactive; Pf growth 96h: 2.9µM; NS1 function inh: inactive; SARS PLpro yeast: inconclusive; Pf growth 48h: 5.2µM

What do the screens show for `Cc1cc(C)c2oc(C(=O)Nc3ccc(S(=O)(=O)N4CCC(C)CC4)cc3)cc(=O)c2c1`?
RE007 growth inh: inactive; Pf growth 96h: inactive; NS1 function inh: inactive; SARS PLpro yeast: inactive; Pf growth 48h: inactive

Results for CC(C)Cc1nc(N2CCN(C(=O)c3ccccc3)CC2)c(C#N)c2c1CCC2 ?
RE007 growth inh: inactive; Pf growth 96h: inconclusive; NS1 function inh: inactive; SARS PLpro yeast: inactive; Pf growth 48h: inconclusive

How did CCN(C[C@H]1N[C@@](C)(C(=O)OC)[C@H]2C(=O)N(C)C(=O)[C@@H]12)C(=O)C1CCCCC1 do in these assays?
RE007 growth inh: inactive; SARS PLpro yeast: inactive

How did O=C(Nc1ccc(N2CCN(Cc3ccccc3F)CC2)cc1)c1ccccc1[N+](=O)[O-] do in these assays?
RE007 growth inh: inconclusive; Pf growth 96h: inactive; NS1 function inh: inactive; SARS PLpro yeast: inactive; Pf growth 48h: inactive

What do the screens show for `Cc1ccc(C(=O)N2CCN(c3ncnc4c(-c5ccccc5)nsc34)CC2)cc1`?
Pf growth 96h: 1.5µM; NS1 function inh: inactive; SARS PLpro yeast: inactive; Pf growth 48h: inactive

What do the screens show for `COc1ccc(CCNC(=O)c2ccc(CS(=O)(=O)c3ccc(C)cc3)o2)cc1OC`?
RE007 growth inh: inactive; Pf growth 96h: inconclusive; NS1 function inh: inactive; SARS PLpro yeast: inactive

How did O=C(O)c1cccc([As]=[As]c2cccc(C(=O)O)c2)c1 (stereo not given) do in these assays?
NS1 function inh: inactive

Results for CCOc1ccc(CC2NCCc3cc(OCC)c(OCC)cc32)cc1OCC (stereo not given) ?
RE007 growth inh: inactive; Pf growth 96h: inconclusive; SARS PLpro yeast: inactive; Pf growth 48h: 11.7µM

What do the screens show for `Cc1ccc(NC(=S)NNC(=O)C2CC2c2ccc(C)cc2)cc1` (stereo not given)?
RE007 growth inh: inactive; Pf growth 96h: inconclusive; NS1 function inh: inactive; SARS PLpro yeast: inconclusive; Pf growth 48h: inconclusive

Results for O=C(C[n+]1cccc(C(=O)Nc2ccccc2)c1)c1ccc(Cl)cc1 ?
RE007 growth inh: inactive

How did CC1=CC(C)C(C(=O)O)C(C(=O)Nc2cccnc2)C1 (stereo not given) do in these assays?
RE007 growth inh: inactive; Pf growth 96h: inactive; NS1 function inh: inactive; SARS PLpro yeast: inactive; Pf growth 48h: inactive

How did COc1ccc(C2=NN(C(=O)/C=C/c3ccccc3)C(c3ccccc3)C2)c(OC(C)=O)c1 (stereo not given) do in these assays?
Pf growth 96h: inconclusive; NS1 function inh: inactive; SARS PLpro yeast: inactive; Pf growth 48h: 13µM

Results for Cc1cccc2c1CC(C)(C)N=C2C1=C(O)CC(C)(C)CC1=O ?
RE007 growth inh: inactive; Pf growth 96h: 13µM; NS1 function inh: inactive; SARS PLpro yeast: inactive; Pf growth 48h: inconclusive

How did COCCNC(=O)Cn1nc(-c2ccc(C)cc2)c2ccccc2c1=O do in these assays?
RE007 growth inh: inactive; Pf growth 96h: inactive; NS1 function inh: inactive; SARS PLpro yeast: inactive; Pf growth 48h: inactive

What do the screens show for `COc1cccc(NCc2ccc([N+](=O)[O-])s2)c1`?
RE007 growth inh: inactive; Pf growth 96h: 0.329µM; NS1 function inh: inactive; SARS PLpro yeast: inactive; Pf growth 48h: inactive

Results for O=C1[C@H]2[C@@H](c3ccc(F)cc3)N3C(=O)N(c4cccc(Cl)c4)C(=O)[C@@]3(Cc3ccc(Cl)cc3)[C@H]2C(=O)N1C1CCCCC1 ?
RE007 growth inh: inactive; Pf growth 96h: 5.2µM; NS1 function inh: inactive; SARS PLpro yeast: inactive; Pf growth 48h: 4.7µM

How did CC(=O)Nc1ccc(NC(=O)c2ccc(COc3ccc4c(C)cc(=O)oc4c3)cc2)cc1 do in these assays?
Pf growth 96h: inactive; NS1 function inh: inactive; SARS PLpro yeast: inactive; Pf growth 48h: inactive

What do the screens show for `CCOCCn1c(CN(Cc2ccccc2)Cc2ccccc2)nc2c1c(=O)n(C)c(=O)n2C`?
RE007 growth inh: inactive; Pf growth 96h: 1.3µM; NS1 function inh: inactive; SARS PLpro yeast: inactive

Results for C=CCn1c(SC2CCOC2=O)nc2sc(C)c(C)c2c1=O (stereo not given) ?
RE007 growth inh: inactive; Pf growth 96h: 13.1µM; NS1 function inh: inactive; SARS PLpro yeast: inactive; Pf growth 48h: inactive

How did COc1ccc(C[C@@H]2CN3C(=NC[C@@H]3C)N2C[C@H](C)NC(=O)CCC2CCCCC2)cc1 do in these assays?
RE007 growth inh: inactive; Pf growth 96h: inconclusive; NS1 function inh: inactive; SARS PLpro yeast: inactive; Pf growth 48h: inconclusive

What do the screens show for `CCOC(=O)c1c(N2C(=O)CC(Sc3ccccc3C(=O)O)C2=O)sc2c1CCCC2` (stereo not given)?
RE007 growth inh: inconclusive; Pf growth 96h: inactive; NS1 function inh: inactive; SARS PLpro yeast: inactive; Pf growth 48h: inactive

How did CC1=C(C(=O)N2CCOCC2)C(c2c(F)cccc2F)NC(=O)N1 (stereo not given) do in these assays?
RE007 growth inh: inactive; Pf growth 96h: inactive; NS1 function inh: inactive; SARS PLpro yeast: inactive; Pf growth 48h: inactive
